According to PubChem BioAssay AID1159580 (chemical genetic matrix, 2015):
In all, about 5,500 compounds went through this assay and about 2,000 (36%) were called active. Roughly 18% stayed inconclusive and do not appear here. No stated cut-off is given here; in the data, active means normalized growth mostly below about 0.91 (no sharp cut-off); inconclusive means no clear call, values can overlap the other calls; inactive means mostly above about 0.92. This is one part of the list.

Test: chemical genetic growth profiling, strain panel (AID 1159580);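 further: tested at 20 µM; growth read once vehicle control cultures reached saturation at 30 °C; 1 = growth at the plate median or of vehicle wells; lower values mean less growth of the strain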
Details: growth OD
[1] = S. cerevisiae deletion strains, locus YAL013W, strain DEP1, active compounds read low
[2] = S. cerevisiae deletion strains, locus YBR229C, strain ROT2, active compounds read low
[3] = S. cerevisiae deletion strains, locus YDL101C, strain DUN1, active compounds read low
[4] = S. cerevisiae deletion strains, locus YDR150W, strain NUM1, active compounds read low
[5] = S. cerevisiae deletion strains, locus YEL061C, strain CIN8, active compounds read low
[6] = S. cerevisiae deletion strains, locus YGR078C, strain PAC10, active compounds read low
[7] = S. cerevisiae deletion strains, locus YGR229C, strain SMI1, active compounds read low
[8] = S. cerevisiae deletion strains, locus YHR030C, strain SLT2, active compounds read low
[9] = S. cerevisiae deletion strains, locus YHR087W, strain rtc3, active compounds read low
[10] = S. cerevisiae deletion strains, locus YJR043C, strain POL32, active compounds read low
[11] = S. cerevisiae deletion strains, locus YJR075W, strain HOC1, active compounds read low
[12] = S. cerevisiae deletion strains, locus YLR039C, strain RIC1, active compounds read low
[13] = S. cerevisiae deletion strains, locus YLR058C, strain SHM2 (second series), active compounds read low
[14] = S. cerevisiae deletion strains, locus YLR085C, strain ARP6, active compounds read low
[15] = S. cerevisiae deletion strains, locus YLR262C, strain YPT6, active compounds read low
[16] = S. cerevisiae deletion strains, locus YML094W, strain GIM5, active compounds read low
[17] = S. cerevisiae deletion strains, locus YMR219W, strain ESC1, active compounds read low
[18] = S. cerevisiae deletion strains, locus YMR263W, strain SAP30, active compounds read low
[19] = S. cerevisiae deletion strains, locus YNL153C, strain GIM3, active compounds read low
[20] = S. cerevisiae deletion strains, locus YNL298W, strain CLA4 (second series), active compounds read low
[21] = S. cerevisiae deletion strains, locus YNL322C, strain KRE1, active compounds read low
[22] = S. cerevisiae deletion strains, locus YNR030W, strain Alg12, active compounds read low
[23] = S. cerevisiae deletion strains, locus YOL006C, strain TOP1, active compounds read low
[24] = S. cerevisiae deletion strains, locus YPL055C, strain LGE1, active compounds read low
[25] = S. cerevisiae deletion strains, locus YPL241C, strain CIN2, active compounds read low
[26] = S. cerevisiae deletion strains, locus YPR135W, strain CTF4, active compounds read low
[27] = S. cerevisiae strains, strain wild type, active compounds read low

Measured: normalized growth

COc1cccc(-c2nc(C#N)c(N)o2)c1
inactive: [1] 0.987 | [2] 0.996 | [3] 0.995 | [4] 0.983 | [5] 1.02 | [6] 0.996 | [8] 0.708 | [9] 1 | [10] 0.968 | [11] 0.992 | [12] 0.945 | [13] 0.99 | [14] 0.79 | [15] 0.979 | [16] 1.01 | [17] 0.989 | [18] 0.944 | [19] 0.987 | [20] 0.946 | [21] 1.01 | [22] 0.989 | [23] 0.796 | [24] 0.966 | [25] 0.953 | [26] 0.871 | [27] 0.958
active: [7] 0.938

c1cc2c(cc1N=C1SCC3CCCCN13)OCO2 (configuration not stated)
inactive: [1] 1 | [2] 1.01 | [3] 1.02 | [4] 1.05 | [5] 0.991 | [6] 1.01 | [7] 0.997 | [8] 1.05 | [9] 0.995 | [10] 1.03 | [11] 1.03 | [12] 0.983 | [13] 1 | [14] 0.932 | [15] 1.12 | [16] 0.973 | [17] 1 | [18] 1.01 | [19] 1.02 | [20] 0.974 | [21] 1 | [22] 1 | [24] 0.996 | [25] 0.953 | [26] 1.05 | [27] 1

NC(=S)COc1ccccc1Cl
inactive: [1] 0.998 | [2] 0.985 | S. cerevisiae deletion strains, locus YCL061C, strain MRC1, active compounds read low 1 | [3] 1 | S. cerevisiae deletion strains, locus YDL134C, strain PPH21, active compounds read low 0.981 | [4] 0.998 | [5] 0.931 | [6] 1.03 | [8] 0.794 | [9] 1.04 | S. cerevisiae deletion strains, locus YJL187C, strain SWE1, active compounds read low 0.983 | [10] 0.994 | [11] 1.01 | S. cerevisiae deletion strains, locus YKL190W, strain CNB1, active compounds read low 0.968 | [12] 0.796 | [13] 0.982 | [15] 0.887 | [16] 0.947 | [17] 0.982 | [18] 1.01 | [19] 0.971 | [21] 0.994 | [22] 0.95 | [24] 1.04 | [25] 0.891 | [26] 0.801
active: [14] 0.624 | [20] 0.799 | [23] 0.294
